Reference: publication PMC8384837, “Expanding the binding specificity for RNA recognition by a PUF domain”
Changes are numbered by the printed parent chain.

Columns and labels:
Experiment in all cases: yeast three-hybrid, YBZ-1, SC-Leu-His + 0.5 mM 3-AT, 4 days
Details in all cases: tags: N-Gal4 AD-HA kept; label: inside an RPR1-promoter hybrid RNA with tandem MS2 sites; ssRNA
[1] = biological target: T1, PUM1 PUF domain R6-RYC (Homo sapiens, UniProt Q14671 828-1176, N1043R;Q1047C)
T1 sequence: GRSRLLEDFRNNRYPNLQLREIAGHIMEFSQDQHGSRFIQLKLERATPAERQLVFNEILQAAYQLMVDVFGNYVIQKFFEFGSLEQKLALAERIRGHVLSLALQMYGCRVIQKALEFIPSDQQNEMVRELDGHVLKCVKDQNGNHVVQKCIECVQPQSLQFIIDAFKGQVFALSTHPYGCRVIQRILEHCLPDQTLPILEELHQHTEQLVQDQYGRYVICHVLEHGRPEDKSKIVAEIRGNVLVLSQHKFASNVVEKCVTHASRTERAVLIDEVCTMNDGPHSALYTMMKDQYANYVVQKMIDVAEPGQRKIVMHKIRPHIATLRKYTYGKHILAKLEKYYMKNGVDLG
In short: (§1)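 Each repeat of the Pumilio-1 PUF domain was randomized at its three base-contacting residues, and these libraries were co-expressed from a centromeric plasmid with matching RNA elements in strain YBZ-1. After four days on SC-Leu (input) or SC-Leu-His + 0.5 mM 3-AT (selection), the repeat regions were PCR-amplified and Illumina-sequenced. The interaction score compares variant frequency between input and selection as a log change, computed in log2 with a pseudocount of 1 for absent variants.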

[2] = biological target: T2, PUM1 PUF domain R6-SWS (Homo sapiens, UniProt Q14671 828-1176, N1043S;Y1044W;Q1047S)
T2 sequence: T1 sequence with R216S, Y217W, C220S
In short: as §1

[3] = biological target: PUM1 PUF domain R5-GRT (Homo sapiens, UniProt Q14671 828-1176, C1007G;Q1011T)
In short: as §1

[4] = biological target: T3, PUM1 PUF domain R6-GWR (Homo sapiens, UniProt Q14671 828-1176, N1043G;Y1044W;Q1047R)
T3 sequence: T1 sequence with R216G, Y217W, C220R
In short: as §1

[5] = biological target: T4, PUM1 PUF domain R6-VWH (Homo sapiens, UniProt Q14671 828-1176, N1043V;Y1044W;Q1047H)
T4 sequence: T1 sequence with R216V, Y217W, C220H
In short: as §1

[6] = biological target: PUM1 PUF domain R1-EKK (Homo sapiens, UniProt Q14671 828-1176, S863E;R864K;Q867K)
In short: as §1

[7] = biological target: PUM1 PUF domain R4-PYD (Homo sapiens, UniProt Q14671 828-1176, N971P;H972Y;Q975D)
In short: as §1

[8] = biological target: PUM1 PUF domain R5-LHS (Homo sapiens, UniProt Q14671 828-1176, C1007L;R1008H;Q1011S)
In short: as §1

[9] = biological target: PUM1 PUF domain R5-RGA (Homo sapiens, UniProt Q14671 828-1176, C1007R;R1008G;Q1011A)
In short: as §1

[10] = biological target: PUM1 PUF domain R8-KHV (Homo sapiens, UniProt Q14671 828-1176, N1122K;Y1123H;Q1126V)
In short: as §1

GGCUAGAACUAGUGGAUCCCCCGGCGCCCGGCGGCUCGAGCCCGGGUAAGUGUAAAUAGUCUGCAUGCCGCCGGGCGCCAUGCCUGCAGGUCGACUCUAGAAAACAUG
binding signal [1]: 4.42 log2 enrichment (interaction score)
binding signal [2]: 4.04 log2 enrichment (interaction score)
binding signal [3]: 2.94 log2 enrichment (interaction score)
binding signal [4]: 6.56 log2 enrichment (interaction score)

GGCUAGAACUAGUGGAUCCCCCGGCGCCCGGCGGCUCGAGCCCGGGUAAGUGCAAAUAGUCUGCAUGCCGCCGGGCGCCAUGCCUGCAGGUCGACUCUAGAAAACAUG
binding signal [4]: 3.5 log2 enrichment (interaction score)

GGCUAGAACUAGUGGAUCCCCCGGCGCCCGGCGGCUCGAGCCCGGGUAAGUGAAAAUAGUCUGCAUGCCGCCGGGCGCCAUGCCUGCAGGUCGACUCUAGAAAACAUG
binding signal [2]: 3.49 log2 enrichment (interaction score)
binding signal [5]: 7.07 log2 enrichment (interaction score)

GGCUAGAACUAGUGGAUCCCCCGGCGCCCGGCGGCUCGAGCCCGGGUAAGUGUAAAUUGUCUGCAUGCCGCCGGGCGCCAUGCCUGCAGGUCGACUCUAGAAAACAUG
binding signal [6]: 2.94 log2 enrichment (interaction score)

GGCUAGAACUAGUGGAUCCCCCGGCGCCCGGCGGCUCGAGCCCGGGUAAGUGUAUAUAGUCUGCAUGCCGCCGGGCGCCAUGCCUGCAGGUCGACUCUAGAAAACAUG
binding signal [7]: 5.78 log2 enrichment (interaction score)

GGCUAGAACUAGUGGAUCCCCCGGCGCCCGGCGGCUCGAGCCCGGGUAAGUGUCAAUAGUCUGCAUGCCGCCGGGCGCCAUGCCUGCAGGUCGACUCUAGAAAACAUG
binding signal [8]: 2.24 log2 enrichment (interaction score)
binding signal [3]: 0.6 log2 enrichment (interaction score)
binding signal [9]: 2.27 log2 enrichment (interaction score)

GGCUAGAACUAGUGGAUCCCCCGGCGCCCGGCGGCUCGAGCCCGGGUAAGUGUGAAUAGUCUGCAUGCCGCCGGGCGCCAUGCCUGCAGGUCGACUCUAGAAAACAUG
binding signal [3]: 2.87 log2 enrichment (interaction score)

GGCUAGAACUAGUGGAUCCCCCGGCGCCCGGCGGCUCGAGCCCGGGUAAGCGUAAAUAGUCUGCAUGCCGCCGGGCGCCAUGCCUGCAGGUCGACUCUAGAAAACAUG
binding signal [10]: 2.09 log2 enrichment (interaction score)

GGCUAGAACUAGUGGAUCCCCCGGCGCCCGGCGGCUCGAGCCCGGGUAAGUGUUAAUAGUCUGCAUGCCGCCGGGCGCCAUGCCUGCAGGUCGACUCUAGAAAACAUG
binding signal [8]: 5.04 log2 enrichment (interaction score)
binding signal [3]: 3.02 log2 enrichment (interaction score)
binding signal [9]: 1.01 log2 enrichment (interaction score)

GGCUAGAACUAGUGGAUCCCCCGGCGCCCGGCGGCUCGAGCCCGGGUAAGGGUAAAUAGUCUGCAUGCCGCCGGGCGCCAUGCCUGCAGGUCGACUCUAGAAAACAUG
binding signal [10]: 2.26 log2 enrichment (interaction score)
